# From PubChem BioAssay AID651671 (Sanford-Burnham Center for Chemical Genomics, 2012)
# Some of the results follow. Values without a mark were called inactive.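 Rule for the calls: active = activation of at least 7% in one or more replicates; inactive = the rest.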
# Experiment: alpha-DG glycosylation enhancers, retest, confirmation, single concentration, Pro5-aDG cells (AID 651671);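 note: cells exposed to compound for two days before detection; 0% = DMSO-treated Pro5 cells and 100% = DMSO-treated B10-LARGE cells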
# Settings: IIH6 AlphaLISA, stronger effect = higher value, screened at 10 µM (by protocol), scaled to LARGE-overexpressing B10 cells as 100%
compound,measurement,value
CNCC(O)c1cc(F)c(OCc2ccccc2)c(OCc2ccccc2)c1F (stereo unspecified),activation,4%
